Several values for one entry are separate records, joined by “and”; a condition that tells them apart may be missing. Equal entries are not always repeated. About 2,000 (36%) of roughly 5,500 compounds were called active. Another 18% or so got no clear call; they are omitted. This is one part of the list. Values without a mark were called inactive. Cut-off read from the data, not from the text of the source: active = normalized growth mostly below about 0.91 (no sharp cut-off); inconclusive = no clear call, values can overlap the other calls; inactive = mostly above about 0.92.
Experiment: chemical genetic growth profiling, strain panel (AID 1159580);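 note: tested at 20 µM; growth read once vehicle control cultures reached saturation at 30 °C; 1 = growth at the plate median or of vehicle wells; lower values mean less growth of the strain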
Settings: S. cerevisiae deletion strains, growth OD

## CC1(C)C2CC[C@]3(C)C(C(=O)C=C4[C@H]5C[C@@](C)(C(=O)O)CC[C@]5(C)CC[C@]43C)[C@@]2(C)CC[C@@H]1O (stereo partly specified)
Locus YAL013W, strain DEP1, active compounds read low
  normalized growth: 1.04
Locus YAL021C, strain ccr4, active compounds read low
  normalized growth: 1.02
Locus YAL026C, strain drs2, active compounds read low
  normalized growth: 0.881 (active)
Locus YAL030W, strain snc1, active compounds read low
  normalized growth: 1
Locus YBL061C, strain skt5, active compounds read low
  normalized growth: 0.972
Locus YBR009C, strain hhf1, active compounds read low
  normalized growth: 0.861 (active)
Locus YBR021W, strain FUR4, active compounds read low
  normalized growth: 1
Locus YBR023C, strain chs3, active compounds read low
  normalized growth: 0.941
Locus YBR171W, strain sec66, active compounds read low
  normalized growth: 1.02
Locus YBR229C, strain ROT2, active compounds read low
  normalized growth: 1.04
Locus YBR231C, strain swc5, active compounds read low
  normalized growth: 0.98
Locus YBR279W, strain paf1, active compounds read low
  normalized growth: 0.948
Locus YCL011C, strain gbp2, active compounds read low
  normalized growth: 0.923
Locus YCL016C, strain dcc1, active compounds read low
  normalized growth: 0.944
Locus YCL029C, strain bik1, active compounds read low
  normalized growth: 0.962
Locus YCL061C, strain MRC1, active compounds read low
  normalized growth: 0.96
Locus YCL069W, strain vba3, active compounds read low
  normalized growth: 0.955
Locus YCR088W, strain abp1, active compounds read low
  normalized growth: 1.01
Locus YDL005C, strain med2, active compounds read low
  normalized growth: 1
Locus YDL035C, strain GPR1, active compounds read low
  normalized growth: 0.969
Locus YDL040C, strain nat1, active compounds read low
  normalized growth: 0.995
Locus YDL074C, strain BRE1, active compounds read low
  normalized growth: 1.02
Locus YDL101C, strain DUN1, active compounds read low
  normalized growth: 1.02
Locus YDL134C, strain PPH21, active compounds read low
  normalized growth: 1.03
Locus YDL185W, strain tfp1, active compounds read low
  normalized growth: 1.01
Locus YDL192W, strain arf1, active compounds read low
  normalized growth: 1.01
Locus YDR001C, strain nth1, active compounds read low
  normalized growth: 1.02
Locus YDR069C, strain doa4, active compounds read low
  normalized growth: 0.985
Locus YDR101C, strain arx1, active compounds read low
  normalized growth: 0.988
Locus YDR137W, strain rgp1, active compounds read low
  normalized growth: 0.743 (active)
Locus YDR150W, strain NUM1, active compounds read low
  normalized growth: 1.06
Locus YDR159W, strain sac3, active compounds read low
  normalized growth: 0.977
Locus YDR162C, strain NBP2, active compounds read low
  normalized growth: 1.02
Locus YDR195W, strain ref2
  normalized growth: 1.1
Locus YDR297W, strain sur2, active compounds read low
  normalized growth: 0.963
Locus YDR318W, strain mcm21, active compounds read low
  normalized growth: 0.994
Locus YDR334W, strain swr1, active compounds read low
  normalized growth: 1.04
Locus YDR335W, strain msn5, active compounds read low
  normalized growth: 0.941
Locus YDR388W, active compounds read low
  normalized growth: 1.01
Locus YDR392W, strain spt3, active compounds read low
  normalized growth: 0.493 (active)
Locus YDR502C, strain sam2, active compounds read low
  normalized growth: 1
Locus YEL003W, strain gim4, active compounds read low
  normalized growth: 0.97
Locus YEL037C, strain rad23, active compounds read low
  normalized growth: 1.01
Locus YEL061C, strain CIN8 (second series), active compounds read low
  normalized growth: 0.983
Locus YEL061C, strain CIN8, active compounds read low
  normalized growth: 1.04
Locus YER015W, strain faa2, active compounds read low
  normalized growth: 0.933
Locus YER016W, strain bim1, active compounds read low
  normalized growth: 1.02
Locus YER110C, active compounds read low
  normalized growth: 1.01
Locus YER111C, strain swi4, active compounds read low
  normalized growth: 1.01
Locus YER155C, strain BEM2 (second series), active compounds read low
  normalized growth: 0.874
Locus YER155C, strain BEM2, active compounds read low
  normalized growth: 1.05
Locus YER167W, strain BCK2, active compounds read low
  normalized growth: 1.04
Locus YFR010W, strain ubp6, active compounds read low
  normalized growth: 0.99
Locus YGL078C, strain dbp3, active compounds read low
  normalized growth: 0.94
Locus YGL086W, strain mad1, active compounds read low
  normalized growth: 1.01
Locus YGL167C, strain pmr1, active compounds read low
  normalized growth: 1.02
Locus YGL173C, strain kem1, active compounds read low
  normalized growth: 0.999
Locus YGL227W, strain vid30, active compounds read low
  normalized growth: 1.02
Locus YGL240W, strain doc1, active compounds read low
  normalized growth: 0.879 (active)
Locus YGL248W, strain PDE1, active compounds read low
  normalized growth: 1.03
Locus YGL253W, strain hxk2, active compounds read low
  normalized growth: 0.754 (active)
Locus YGR078C, strain PAC10, active compounds read low
  normalized growth: 1.01
Locus YGR135W, strain pre9, active compounds read low
  normalized growth: 0.985
Locus YGR229C, strain SMI1, active compounds read low
  normalized growth: 0.984
Locus YGR252W, strain gcn5, active compounds read low
  normalized growth: 0.935
Locus YHR013C, strain ard1, active compounds read low
  normalized growth: 0.965
Locus YHR027C, strain rpn1, active compounds read low
  normalized growth: 0.997
Locus YHR030C, strain SLT2, active compounds read low
  normalized growth: 1.05 and 1.01
Locus YHR079C, strain IRE1 (second series), active compounds read low
  normalized growth: 1
Locus YHR079C, strain IRE1, active compounds read low
  normalized growth: 1.02
Locus YHR094C, strain hxt1, active compounds read low
  normalized growth: 1.02
Locus YHR129C, strain ARP1, active compounds read low
  normalized growth: 1.06
Locus YHR142W, strain chs7, active compounds read low
  normalized growth: 0.78 (active)
Locus YHR200W, strain rpn10, active compounds read low
  normalized growth: 0.999
Locus YIL066C, strain RNR3, active compounds read low
  normalized growth: 1.03
Locus YIL073C, strain SPO22, active compounds read low
  normalized growth: 0.994
Locus YIL125W, strain kgd1, active compounds read low
  normalized growth: 1.03
Locus YIR030C, strain dcg1, active compounds read low
  normalized growth: 1.01
Locus YJL092W, strain hpr5, active compounds read low
  normalized growth: 1.01
Locus YJL095W, strain BCK1 (second series), active compounds read low
  normalized growth: 0.83 (active)
Locus YJL095W, strain BCK1, active compounds read low
  normalized growth: 1.04 and 1.01
Locus YJL115W, strain asf1, active compounds read low
  normalized growth: 1.04
Locus YJL129C, strain trk1, active compounds read low
  normalized growth: 0.921
Locus YJL134W, strain LCB3, active compounds read low
  normalized growth: 1.03
Locus YJL154C, strain vps35, active compounds read low
  normalized growth: 1.02
Locus YJL164C, strain tpk1, active compounds read low
  normalized growth: 0.865 (active)
Locus YJL166W, strain qcr8, active compounds read low
  normalized growth: 0.845 (active)
Locus YJL168C, strain set2, active compounds read low
  normalized growth: 1.02
Locus YJL187C, strain SWE1 (second series), active compounds read low
  normalized growth: 1
Locus YJR043C, strain POL32, active compounds read low
  normalized growth: 0.969
Locus YJR066W, strain TOR1, active compounds read low
  normalized growth: 0.96

— PubChem BioAssay AID1159580 (chemical genetic matrix, 2015)
